Source: PubChem BioAssay (NCATS)
Records with an inconclusive call do not appear. Active and inactive are the calls of the source. Unless noted, the call rests on the fitted dose curve; in most records, active means well fitted curve in the direction sought with a large enough effect; inconclusive means small, poorly fitted or top-dose-only effect, or another doubt; inactive means no such curve, though single readings can be large; an effect the other way counts as inactive or inconclusive.

What was measured:
[1] = molecular target: Mitogen-activated protein kinase 10 (Mus musculus) (UniProt Q61831); assay: JNK3 AlphaScreen Assay (AID 530; active means well fitted curve in either direction with a large enough effect, not every such curve was filed as active;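 further: kinase came from lysate of stimulated human HepG2 cells; signal reports phosphorylation of biotinylated GST-cJun 1-79 at Ser73 with 10 µM ATP; on the % scale 0 is the no-effect control and ±100 the full control effect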)
Method in brief: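 qHTS titrations with 15 min compound pre-incubation before adding ATP (10 uM final). Read-out: AlphaScreen of Ser73-phosphorylated biotin-GST-cJun using HepG2 lysate JNK3 activated by IL-1β and TNFα.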

[2] = Cell Viability - HUV-EC-C (AID 542);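 further: cells exposed to compound for 40 hours; on the % scale 0 is the no-effect control and ±100 the full control effect; nearly all actives have a fitted effect of over 35% in size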
Method in brief: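 Cells were seeded at 1000 per well and incubated 5 hr at 37 °C before compound addition. After 40 hr at 37 °C, CellTiter-Glo reagent was added for 20 min and luminescence read. AC50 values came from Hill-equation modelling.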

[3] = Cell Viability - Renal Proximal Tubule (AID 545);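 further: cells exposed to compound for 40 hours; nearly all actives have a fitted effect of over 40% in size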
Method in brief: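 Rat kidney proximal tubule cells, freshly isolated; 1000 cells/well, 5 hr settle, compound 40 hr 37 °C. CellTiter-Glo 20 min RT, luminescence read. AC50 by standard Hill fit.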

[4] = Cellular Toxicity (caspase-3) HepG2 (AID 654);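 further: cells exposed to compound for 16 hours before reading; 0% = DMSO alone and 100% = caspase signal from 100 µM tamoxifen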
Method in brief: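 Caspase 3/7 activation in HepG2 is measured as rising luminescence after a 16 hr treatment at 37 °C. Values are scaled between DMSO basal and 100 uM tamoxifen, and AC50 is fitted with the Hill equation.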

[5] = Cellular Toxicity (caspase-3) NIH 3T3 (AID 666);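 further: 0% = DMSO basal and 100% = 100 µM tamoxifen stimulation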
Method in brief: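 Cells were plated at 1000 per well and incubated 5 hr at 37°C, then compound was added for 16 hr. Caspase-Glo 3/7 reagent followed for 20 min at room temperature before luminescence was read.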

[6] = Cellular Toxicity (caspase-3) Renal Proximal Tubule (AID 667);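 further: cells exposed to compound for 16 hours at 37 °C before detection; 0% = DMSO basal and 100% = 10 µM staurosporine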
Method in brief: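 Luminescent caspase 3/7 signal from peptide-aminoluciferin cleavage measures apoptosis in freshly isolated rat kidney proximal tubule cells after 16 h compound exposure. Concentration-response data are normalized to DMSO and 10 uM staurosporine, and AC50 values come from Hill equation fits.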

[7] = MultiTox-Fluor Cytotoxicity Assay - LYMP1-001 - Live Cells (AID 947);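 further: 0% = DMSO only and full inhibition = tetraoctylammonium bromide control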
[8] = Cell Viability - LYMP2-009 (AID 968);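 further: 0% = DMSO alone and the full-kill end = tetraoctylammonium bromide at 92 µM; nearly all actives have a fitted effect of over 55% in size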
[9] = Cell Viability - LYMP2-011 (AID 969);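 further: 0% = DMSO only and full inhibition = 92 µM tetraoctylammonium bromide; nearly all actives have a fitted effect of over 60% in size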
Method in brief: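 In this qHTS cytotoxicity format, compounds are tested across concentrations on human lymphoblastoid cells in complete medium for 24 hours at 37 C. Viability is taken as cellular ATP measured by luciferase luminescence.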

[10] = Cell Viability - LYMP2-019 (AID 973);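 further: 0% = DMSO alone and full effect = 92 µM tetraoctylammonium bromide; nearly all actives have a fitted effect of over 55% in size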
Method in brief: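 Cytotoxicity is scored as a concentration-dependent drop in cellular ATP after cells (2500/well) receive compound for 24 hr at 37 C. Tetraoctylammonium bromide serves as positive control.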

[11] = Cell Viability - LYMP2-023 (AID 975);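 further: plate controls were DMSO only for no effect and 92 µM tetraoctylammonium bromide control for full effect; nearly all actives have a fitted effect of over 55% in size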
Method in brief: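 Steps: seed 2500 human lymphoblastoid cells per well, incubate 5 hr at 37 C, add compound for 24 hr at 37 C, add CellTiter-Glo, hold 30 min at room temperature, read luminescence. AC50 derived by Hill modelling.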

[12] = Cell Viability - LYMP2-002 (AID 977);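 further: compound exposure lasted 24 h at 37 °C; plate controls were DMSO only for no effect and 92 µM tetraoctylammonium bromide for full effect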
Method in brief: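 Human lymphoblastoid cells (2500/well) in complete medium were preincubated 5 hr at 37 C, then exposed to compounds for 24 hr at 37 C. Intracellular ATP was read by CellTiter-Glo luminescence; AC50 came from Hill-equation concentration-response fits.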

[13] = Cell Viability - LYMP2-026 (AID 989); further: on the % scale 0 is the no-effect control and ±100 the full control effect; nearly all actives have a fitted effect of over 50% in size
Method in brief: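 Cells are seeded at 2500 per well and held 5 hr at 37 C. Compounds are added in concentration series for 24 hr, then CellTiter-Glo reagent is applied and luminescence read.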

[14] = Cell Viability - LYMP1-002 - Assay at 24 hr (AID 993); further: on the % scale 0 is the no-effect control and ±100 the full control effect
Method in brief: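 Acute toxicity is measured as concentration-dependent loss of cellular ATP in a human lymphoblastoid line (Coriell LYMP1-002) after 24 h treatment in complete medium. ATP is quantified by luciferase luminescence and AC50 derived by Hill modelling.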

[15] = molecular target: Peroxisome proliferator-activated receptor gamma (Homo sapiens) (UniProt P37231); assay: qHTS assay for small molecule agonists of peroxisome proliferator-activated receptor gamma signaling (AID 588536; active means well fitted curve in the direction sought with a large enough effect in the signal ratio, with a control signal flat, not every such curve was filed as active; the % refers to the signal ratio;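 further: 0% = DMSO basal wells and 100% = rosiglitazone at 2 µM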)
Method in brief: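 This is an agonist-mode beta-lactamase reporter assay in HEK293 PPAR-gamma-UAS-bla cells with 1% charcoal/dextran FBS. Compound titrations ran 16 h at 37 C before CCF4 detection. EC50 and efficacy are Hill fits scaled to 2 uM rosiglitazone (100%) and DMSO basal.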

[16] = molecular target: Vitamin D3 receptor (Homo sapiens) (UniProt P11473); assay: qHTS assay for small molecule agonists of vitamin D receptor signaling (AID 588543; calls by dose curve;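 further: 0% = DMSO basal and 100% = reference agonist control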)
Method in brief: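 β-lactamase reporter, VDR-UAS-bla HEK293T, agonist mode. Cells plated 5 h at 37 °C, compound titration 16 h at 37 °C, CCF4 dye 2 h RT, ratio 460/530 nm. Hill fit → EC50, efficacy vs 50 nM 1α,25-(OH)2D3.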

[17] = MultiTox-Fluor Cytotoxicity Assay - LYMP1-001 - Dead Cells (AID 946)
Method in brief: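 Cytotoxicity as increased dead-cell protease fluorescence (bis-AAF-R110, 485/520 nm), read 60 min after MultiTox-Fluor reagent. Human lymphoblastoid line exposed 16 h; Hill-fitted AC50, with DMSO as 0% and 15 uM tetraoctylammonium bromide as 100%.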

[18] = MultiTox-Fluor Cytotoxicity Assay - LYMP1-002 - Live Cells (AID 955);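 further: cells exposed to compound for 16 hours; on the % scale 0 is the no-effect control and ±100 the full control effect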
Method in brief: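 Cells were seeded at 2500 per well and incubated 5 hr. Compounds were then added for 16 hr at 37 C, followed by MultiTox-Fluor reagent for 60 min at room temperature and fluorescence reading of viable-cell protease signal.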

[19] = qHTS assay for small molecule disruptors of the mitochondrial membrane potential - 5 hr assay (AID 651755; calls by dose curve; further: on the % scale 0 is the no-effect control and ±100 the full control effect; nearly all actives have a fitted effect of over 40% in size)
Method in brief: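 Membrane-potential dye readout: red aggregate (540 ex/590 em) versus green monomer (490 ex/535 em) fluorescence after 30 min dye loading, following 5 hr compound exposure at 37C of overnight-plated HepG2 cells.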

[20] = Cellular Toxicity (caspase-3) Jurkat (AID 655); conditions: Jurkat caspase-3 activation, luminescence; caspase-3 activation: at 92.2 µM (top of the series), DMSO = 0%, tamoxifen = 100%;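 further: cells exposed to compound for 16 h at 37 °C before reading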; further: potency means the concentration at half of the fitted maximal effect
Method in brief: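 Luminescent caspase-3/7 readout (aminoluciferin substrate cleavage) in human T-cell leukemia Jurkat cells after 16 hr compound exposure. Concentration-response normalized to DMSO and 100 uM tamoxifen; AC50 by standard Hill equation.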

Vitamin D3 receptor (Homo sapiens), sequence (P11473 whole entry, looked up): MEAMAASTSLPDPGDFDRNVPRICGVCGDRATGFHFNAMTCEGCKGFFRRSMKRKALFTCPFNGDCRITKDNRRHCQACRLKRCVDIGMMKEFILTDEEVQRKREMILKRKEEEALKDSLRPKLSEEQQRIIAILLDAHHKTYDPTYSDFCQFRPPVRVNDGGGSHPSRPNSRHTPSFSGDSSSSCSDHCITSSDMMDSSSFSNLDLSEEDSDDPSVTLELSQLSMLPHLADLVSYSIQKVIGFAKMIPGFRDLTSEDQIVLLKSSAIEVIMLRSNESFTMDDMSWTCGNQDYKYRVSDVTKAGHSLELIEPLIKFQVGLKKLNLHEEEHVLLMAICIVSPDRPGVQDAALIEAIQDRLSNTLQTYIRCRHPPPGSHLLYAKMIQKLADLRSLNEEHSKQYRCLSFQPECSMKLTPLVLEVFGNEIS
Peroxisome proliferator-activated receptor gamma (Homo sapiens), sequence (P37231 whole entry, looked up): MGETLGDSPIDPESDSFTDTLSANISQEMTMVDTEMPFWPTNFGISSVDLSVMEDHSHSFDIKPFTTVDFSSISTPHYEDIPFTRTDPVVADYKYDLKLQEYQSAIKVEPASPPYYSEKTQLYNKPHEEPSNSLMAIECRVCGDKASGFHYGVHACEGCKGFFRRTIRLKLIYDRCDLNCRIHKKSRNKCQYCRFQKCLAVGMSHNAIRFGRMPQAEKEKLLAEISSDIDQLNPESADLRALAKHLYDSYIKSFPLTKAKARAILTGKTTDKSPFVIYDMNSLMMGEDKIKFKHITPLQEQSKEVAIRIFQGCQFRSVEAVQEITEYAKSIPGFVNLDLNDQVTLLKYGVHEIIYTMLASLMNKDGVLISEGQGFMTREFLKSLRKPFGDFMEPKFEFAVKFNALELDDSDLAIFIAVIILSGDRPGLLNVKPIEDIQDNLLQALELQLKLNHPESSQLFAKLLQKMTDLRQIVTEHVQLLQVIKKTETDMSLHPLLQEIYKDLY

C=CCOCC1CO1 (centres undefined)
inactive: Potency [1] | Potency [2] | outcome [3] | outcome [4] | Potency [5] | outcome [6] | outcome [7] | Potency [8] | Potency [9] | Potency [10] | Potency [11] | Potency [12] | Potency [13] | Potency [14] | outcome [15] | outcome [16]

CCC(Cl)[N+](=O)[O-] (centres undefined)
inactive: Potency [1] | Potency [2] | outcome [3] | outcome [4] | Potency [5] | outcome [6] | outcome [17] | outcome [18] | Potency [8] | Potency [9] | Potency [10] | Potency [11] | Potency [12] | Potency [13] | Potency [14] | outcome [15] | outcome [16] | Potency [19]

CCCCCCCCCCCCCl
inactive: Potency [1] | Potency [2] | outcome [3] | outcome [4] | caspase-3 activation [20] 1.16% | Potency [5] | outcome [6] | outcome [17] | outcome [7] | outcome [18] | Potency [8] | Potency [10] | Potency [11] | Potency [12] | Potency [13] | outcome [15] | outcome [16] | Potency [19]

C=CC(=O)OCC(C)C
inactive: Potency [1] | Potency [2] | outcome [3] | outcome [4] | caspase-3 activation [20] 0.654% | Potency [5] | outcome [17] | outcome [7] | outcome [18] | Potency [8] | Potency [9] | Potency [10] | Potency [11] | Potency [12] | Potency [13] | Potency [14] | outcome [15] | outcome [16]

CCCBr
inactive: Potency [1] | Potency [2] | outcome [3] | outcome [4] | caspase-3 activation [20] 0.185% | Potency [5] | outcome [6] | outcome [17] | outcome [7] | outcome [18] | Potency [8] | Potency [9] | Potency [10] | Potency [11] | Potency [12] | Potency [13] | Potency [14] | outcome [15] | outcome [16] | Potency [19]

Nc1ccc(Cc2ccc(N)cc2)cc1
inactive: Potency [1] | Potency [2] | outcome [4] | caspase-3 activation [20] 2.26% | Potency [5] | outcome [6] | outcome [17] | outcome [7] | Potency [8] | Potency [9] | Potency [10] | Potency [11] | Potency [12] | Potency [13] | Potency [14] | outcome [15] | outcome [16] | Potency [19]

Nc1cccc2ccccc12
inactive: Potency [1] | Potency [2] | outcome [3] | outcome [4] | Potency [5] | outcome [17] | outcome [7] | outcome [18] | Potency [11] | Potency [12] | Potency [13] | Potency [14] | outcome [15] | Potency [19]
active: Potency [20] 25.1 µM

Nn1cnnc1
inactive: Potency [1] | Potency [2] | outcome [3] | caspase-3 activation [20] 0.14% | Potency [5] | outcome [6] | outcome [17] | outcome [7] | Potency [8] | Potency [9] | Potency [10] | Potency [11] | Potency [12] | Potency [13] | Potency [14] | outcome [16] | Potency [19]

CC(=O)[O-].CC(=O)[O-].CC(=O)[O-].[Cr+3]
inactive: Potency [1] | Potency [2] | outcome [3] | outcome [4] | caspase-3 activation [20] 0.251% | Potency [5] | outcome [6] | outcome [17] | outcome [18] | Potency [8] | Potency [9] | Potency [10] | Potency [11] | Potency [12] | Potency [14] | Potency [19]

CC(=O)CCC(C)=O
inactive: Potency [1] | Potency [2] | outcome [3] | caspase-3 activation [20] 0.378% | outcome [6] | outcome [17] | outcome [7] | outcome [18] | Potency [8] | Potency [9] | Potency [10] | Potency [11] | Potency [12] | Potency [14] | outcome [15] | outcome [16] | Potency [19]

Cc1ccccc1[N+](=O)[O-]
inactive: Potency [1] | Potency [2] | outcome [3] | outcome [4] | caspase-3 activation [20] 0.646% | Potency [5] | outcome [6] | outcome [17] | outcome [7] | outcome [18] | Potency [8] | Potency [9] | Potency [10] | Potency [11] | Potency [13] | Potency [14] | outcome [15] | outcome [16]

CC(C#N)CCC#N (centres undefined)
inactive: Potency [1] | Potency [2] | outcome [3] | outcome [4] | caspase-3 activation [20] 0.213% | Potency [5] | outcome [6] | outcome [17] | outcome [7] | outcome [18] | Potency [8] | Potency [9] | Potency [10] | Potency [11] | Potency [12] | Potency [13] | Potency [14] | outcome [15] | outcome [16]

CCN(CC)CCO
inactive: Potency [1] | Potency [2] | outcome [4] | caspase-3 activation [20] 2.76% | outcome [6] | outcome [7] | outcome [18] | Potency [8] | Potency [9] | Potency [10] | Potency [11] | Potency [12] | Potency [13] | outcome [15] | Potency [19]

CCOC(=O)CC(SP(=O)(OC)OC)C(=O)OCC (centres undefined)
inactive: Potency [1] | Potency [2] | outcome [3] | caspase-3 activation [20] 1.26% | Potency [5] | outcome [6] | outcome [17] | outcome [7] | outcome [18] | Potency [8] | Potency [9] | Potency [10] | Potency [11] | Potency [12] | Potency [13] | Potency [14] | outcome [15] | Potency [19]

Cc1ccc(N)c(C)c1
inactive: Potency [1] | Potency [2] | outcome [3] | outcome [4] | caspase-3 activation [20] 1.21% | outcome [7] | outcome [18] | Potency [8] | Potency [9] | Potency [10] | Potency [11] | Potency [12] | Potency [13] | outcome [15] | outcome [16] | Potency [19]
